# Out of some 410,000 compounds screened, about 5,000 (1.2%) were called active. Inconclusive results (about 13%) are left out. This excerpt belongs to a sample that is enriched for actives. A number with no mark means an inactive call. Calls follow the shape of the dose curve; as a rule, active = well fitted inhibition curve with a large enough effect; inconclusive = small, poorly fitted or top-dose-only effect; inactive = no such curve, though single readings can be large or run the other way.
# Experiment: qHTS for Inhibitors of TGF-b; also: nearly all actives have a fitted effect of over 65% in size
# Details: HepG2 CAGA-GFP TGF-b/SMAD3 reporter, GFP fluorescence, 18 h, TGF-beta stimulated, 500 pg/mL final; series mostly up to 46.1 µM; activity, negative = inhibition: at the top concentration
# Text: TGF-b is a main component in the TGF-b signaling pathway which plays diverse roles in cellular and development pathways. TGF-b is the mediated by the transcription factors Smads. Although the Smad-dependent pathway is the primary canonical TGF-b signaling node, TGF-b1 can also activate alternative signaling pathways, including those involving MAPK (ERK, JNK and p38). This interaction may mediate or enhance Smad-dependent responses, or can exert Smad-independent effects. The complexity of this signaling cascade allows the TGF-b superfamily to perform unique, overlapping or redundant functions. We believe that targeting the TGF-beta pathway at the Smad-transcription factor level may eliminate the consequences of disrupting the entire pathway and offer specificity without affecting other signaling pathways. Smad3 is the primary transducer of TGF-b's signals and Smad3 regulates many functions attributed to TGF-b signaling. We hypothesize that Smad3 inhibitors will selectively eliminate Smad3-specific TGF-beta signals without undesired off-target effects. We aim to identify Smad3-small molecule antagonists using a quantitative high throughput screening (qHTS) approach.
# A high-throughput assay was developed to screen the NIH Molecular Libraries Small Molecule Repository (MLSMR). This is a cell based assay, where TGF-b is tagged with GFP. A counterscreen is run that looks at cytotoxicity (please see summary AID).
# MH087449NIH Chemical Genomics Center [NCGC]
# NIH Molecular Libraries Probe Centers Network [MLPCN]
# Assay Submitter (PI): Sushil Rane, National Institute of […]
# Suspensions of trypsinized HEPG2 CAGA-GFP cells were dispensed into white, tissue culture-treated, solid 1536-well plates at 5uL/well (1000 cells/well final concentration) in DMEM medium supplemented with 1% FBS. Plates were incubated at 37 degrees C for 2 hours, after which 23 nL of compounds or DMSO were delivered to each well using a pin tool. One uL of recombinant TGF-beta in DMEM (1% FBS) was then dispensed (500 pg/mL final concentration), and plates were incubated at 37 degrees C for 18 hours. The plates were measured on an Acumen eX3 Explorer plate reader for GFP fluorescence (ex488/em500-530). GFP values were calculated by determining the mean GFP fluorescence of individual cells, and compiling these values for each well to determine a total well GFP signal. The %Activity was determined from the corrected fluorescence values. A titration of the known TGF-B inhibitor SB431542 was included to monitor plate performance, while unstimulated HEPG2 (-TGF-B) control wells were used to normalize %Activity of identified inhibitors; unstimulated wells corresponded to 100%Activity (full inhibition), while stimulated cell controls (+DMSO) were used to normalize 0%Activity (no inhibition).
# Concentration-response curves were fitted to the signals arising from the resulting fluorescence. The concentration-effect curves were then classified based on curve quality (r2), response magnitude and degree of measured activity, and compounds were subsequently categorized based on their curve class.
# Potency is read from the fitted curve at half-maximal effect.
SMILES,"activity, negative = inhibition",Potency
CCN(c1ccc(Cl)cc1)S(=O)(=O)c1nnc(NC(=O)c2ccco2)s1,0%,
NC1=NC[C@@H](Cc2ccc(O)cc2)N1CC1CCCCC1,-30.5%,
COc1ccc(-c2nc(C)c(CCNC(=O)c3ccc(C(F)(F)F)cc3)s2)cc1OC,11.9%,
Cc1cccc(CS(=O)(=O)c2ncc(Cl)c(C(=O)Nc3ccc(F)cc3)n2)c1,,6.31 µM (active)
COc1ccc(-c2c(-c3ccc(OC)cc3O)nc(C)nc2C(F)(F)F)cc1,-4.38%,
Cc1ccccc1-c1nc2scc(CCNC(=O)C(=O)Nc3ccc(F)cc3F)n2n1,-18.3%,
CCCCN(C)CCCNC(=O)CN1N=C(c2ccc(OC)cc2)CCC1=O,0%,
O=C(Nc1ccccc1)Oc1cccc2cccnc12,,8.91 µM (active)
COc1ccc(CCNC(=O)CN(c2ccccc2)S(C)(=O)=O)cc1OC,-11.8%,
NC1=CC(=O)C(=O)c2cccnc21,,7.94 µM (active)
CCOC(=O)c1c(C)oc2cc(Sc3ccccc3)c(O)c(O)c12,,10 µM (active)
Cc1cccc(NC(=O)C2CCN(S(=O)(=O)c3cccc4cccnc34)CC2)c1,-24.5%,
COc1ccc(CNC(=O)Cn2nnc(-c3ccccc3F)n2)cc1,-2.89%,
O=C(Nc1ccccc1Cl)N1CCC(CN2CCCCC2)CC1,-3.76%,
S=C(NCC1COc2ccccc2O1)Nc1ccc(Br)cc1 (configuration not stated),,22.4 µM (active)
CN(C)c1cccc2ccccc12,-13.9%,
CN(C)c1ccc(C=Nc2ccc(/C=C/c3ccnc4ccccc34)cc2)cc1,-9.54%,
CCn1c(=O)c2cc(C(=O)Nc3cccc(C(C)=O)c3)sc2c2ccccc21,36.2%,
COc1ccccc1CSc1ncc(-c2ccc([N+](=O)[O-])cc2)[nH]1,,12.6 µM (active)
CCn1c(=O)cc(OCC(=O)Nc2cc(Cl)c(OC)cc2OC)c2ccccc21,-0.391%,
Cc1ccccc1Cn1c2ccccc2c2cnn(CC(=O)NCc3ccco3)c(=O)c21,-15%,
COc1cccc(CNc2nccn(-c3ccc(OC)c(OC)c3)c2=O)c1,1.79%,
COc1ccccc1NC(=O)/C=C/C(N)=O,,12.6 µM (active)
CSc1n[nH]c(-c2ccco2)n1,3.47%,

SMILES,"activity, negative = inhibition",Potency
COC(=O)c1cccc(Cn2nnc3sc4c(c3c2=O)CCC(C(C)(C)C)C4)c1 (configuration not stated),2.33%,
O=C1O/C(=C\c2ccc(O)cc2)C(O)=C1c1ccc(O)cc1,5.93%,
Cc1ccc(C(=O)Nc2ccccc2F)cc1S(=O)(=O)N1CCOCC1,10.2%,
COc1ccc(NS(=O)(=O)c2ccc(N3CCOCC3)c(NC(=O)/C=C/C(=O)O)c2)cc1,5.91%,
Cc1ccc(Nc2nc(CSc3nnc(-c4ccncc4)n3-c3ccccc3C)cs2)cc1,,11.2 µM (active)
Cc1ccc(S(=O)(=O)CCC(=O)OCC(=O)N(C)Cc2ccccc2)cc1,-19%,
O=C(Nc1ccccc1C(F)(F)F)c1nc(S(=O)(=O)Cc2ccccc2F)ncc1Cl,,3.16 µM (active)
COc1cc(SC#N)ccc1N=Cc1c(C)[nH]n(-c2ccc(C)cc2)c1=O,,10 µM (active)
CC1CC(C)CN(C(=O)C2CC(=O)N(c3ccc(F)cc3)C2)C1 (configuration not stated),7.86%,
CCN(CC)c1ccc(NC(=O)Cn2nc3c(cc2=O)CCCC3)c(C)c1,0.157%,
Brc1nc2ncnc(NCc3ccco3)c2[nH]1,17.8%,
O=C(NNC(=O)c1ccc(-c2ccccc2)cc1)Nc1ccccc1,-0.136%,
CCCc1nn2c(=O)cc(COC(=O)c3ccc(NC(=O)C(C)Oc4ccccc4)cc3)nc2s1 (configuration not stated),23.2%,
CCC1=Nc2cc(C(=O)NCCCN3CCOCC3)ccc2Sc2ccc(Br)cc21,-10.2%,
Cc1cccc(CSc2nc3ccncc3n2Cc2ccc(C(=O)O)cc2)c1,12.2%,
CCC(=O)Nc1ccc(Nc2nc(Cl)nc(Nc3ccc(NC(=O)CC)cc3)n2)cc1,23.4%,
CCOC(=O)c1ccc(NC(=O)CC2C(=O)N(c3cccc(OC)c3)C(=O)N2C2CCCCC2)cc1 (configuration not stated),-42.9%,
O=c1[nH]c(CCl)nc2cc(-c3ccc(Cl)cc3)sc12,,5.01 µM (active)
CCOC(=O)c1ccccc1NC(=O)c1nn(-c2ccc(OC)c(Cl)c2)c(=O)c2c1c1ccccc1n2C,-24.8%,
N#Cc1ccccc1Cn1cnc2nc3c(cc2c1=O)CCCC3,0%,
CCOC(=O)c1c(S(=O)(=O)Nc2cccc(Cl)c2)c(C)n(C)c1C,-1.47%,
CCOCCCNC(=O)c1c(NC(=O)c2nc(SC)ncc2Cl)sc2c1CCCC2,11.6%,
CCCn1c(C(C)Nc2nc(-c3ccc(C)cc3)cs2)nc2cc(Cl)c(N3CCCCC3)cc21 (configuration not stated),-1.73%,

# From PubChem BioAssay AID588855 (National Center for Advancing Translational Sciences (NCATS), 2011)
